Results taken from PubChem BioAssay (NCATS).
Records with an inconclusive call do not appear. Calls of active or inactive are those of the source. Unless noted, calls follow the shape of the full dose curve.

Experiments:
[1] = qHTS for Inhibitors of the Functional Ribonucleoprotein Complex (vRNP) of Lassa (LASV) Arenavirus: LASV Primary Screen - GLuc reporter signal (AID 1347082; calls by dose curve; tested in HEK293 reporter line; also: nearly all actives have a fitted effect of over 60% in size)
[2] = qHTS for Inhibitors of the Functional Ribonucleoprotein Complex (vRNP) of Lassa (LASV) Arenavirus: Viability assay - alamar blue signal for LASV Primary Screen (AID 1347083; calls by dose curve; tested in HEK293 reporter line; also: nearly all actives have a fitted effect of over 80% in size)
[3] = qHTS for Inhibitors of the Functional Ribonucleoprotein Complex (vRNP) of Lymphocytic Choriomeningitis Arenaviruses (LCMV): Viability assay - alamar blue signal for LCMV Primary Screen (AID 1347085; calls by dose curve; tested in HEK293 reporter line; also: nearly all actives have a fitted effect of over 80% in size)
[4] = target: Nucleoprotein (Lymphocytic choriomeningitis virus (strain Armstrong)) (UniProt P09992); test: qHTS for Inhibitors of the Functional Ribonucleoprotein Complex (vRNP) of Lymphocytic Choriomeningitis Arenaviruses (LCMV): LCMV Primary Screen - GLuc reporter signal (AID 1347086); also: nearly all actives have a fitted effect of over 70% in size

Measured: Potency
Potency is read from the fitted curve at half-maximal effect.

Chain of Nucleoprotein (Lymphocytic choriomeningitis virus (strain Armstrong)) (P09992 whole entry, looked up): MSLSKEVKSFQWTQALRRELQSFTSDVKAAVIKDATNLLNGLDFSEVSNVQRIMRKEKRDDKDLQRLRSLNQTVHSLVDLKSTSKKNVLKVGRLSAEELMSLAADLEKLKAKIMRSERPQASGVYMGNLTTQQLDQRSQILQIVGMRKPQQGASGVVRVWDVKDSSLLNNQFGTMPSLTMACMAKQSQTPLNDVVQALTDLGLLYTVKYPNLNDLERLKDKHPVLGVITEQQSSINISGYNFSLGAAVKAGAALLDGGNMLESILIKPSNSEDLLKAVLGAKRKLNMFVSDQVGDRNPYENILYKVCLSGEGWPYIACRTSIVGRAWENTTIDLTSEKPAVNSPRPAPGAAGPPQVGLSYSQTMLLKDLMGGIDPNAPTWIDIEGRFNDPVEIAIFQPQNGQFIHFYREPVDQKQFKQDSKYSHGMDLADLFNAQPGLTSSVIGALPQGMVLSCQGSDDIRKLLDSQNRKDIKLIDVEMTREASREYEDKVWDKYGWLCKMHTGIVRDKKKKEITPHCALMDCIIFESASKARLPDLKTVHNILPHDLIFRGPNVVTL

NC(=O)N1c2ccccc2CC(=O)c2ccccc21
inactive: all assays above

O=C1Nc2ccc(Cl)cc2[C@@](C#CC2CC2)(C(F)(F)F)O1
inactive: all assays above

COc1ccccc1Oc1c(NS(=O)(=O)c2ccc(C(C)(C)C)cc2)nc(-c2ncccn2)nc1OCCO
inactive: all assays above

CCOC(=O)c1ncn2c1CN(C)C(=O)c1cc(F)ccc1-2
inactive: all assays above

Cc1ccc(O)c([C@H](CCN(C(C)C)C(C)C)c2ccccc2)c1
inactive: all assays above

Cc1ccccc1C(=O)Nc1ccc(C(=O)N2CCCC(O)c3cc(Cl)ccc32)c(C)c1 (centres undefined)
inactive: all assays above

O=C1CCc2cc(OCCCCc3nnnn3C3CCCCC3)ccc2N1
inactive: all assays above

CNCCCC1c2ccccc2C=Cc2ccccc21
inactive: all assays above

CCOC(=O)[C@H](CCc1ccccc1)N[C@@H](C)C(=O)N1[C@H](C(=O)O)C[C@@H]2CCC[C@@H]21
inactive: all assays above

CC(C)(C(=O)O)c1ccc(C(O)CCCN2CCC(C(O)(c3ccccc3)c3ccccc3)CC2)cc1 (centres undefined)
inactive: all assays above

CCCN[C@H]1CCc2nc(N)sc2C1
inactive: all assays above

COC(c1ccccc1)(c1ccccc1)[C@H](Oc1nc(C)cc(C)n1)C(=O)O
inactive: all assays above

CC(C)C[C@H](NC(=O)[C@H](Cc1ccccc1)NC(=O)c1cnccn1)B(O)O
active: [1] 485 nM | [2] 217 nM | [3] 685 nM | [4] 344 nM

COCCCC/C(=N\OCCN)c1ccc(C(F)(F)F)cc1
inactive: all assays above

CN1CC(=O)N/C1=N/C(=O)Nc1cccc(Cl)c1
inactive: all assays above

O[C@@H]1CO[C@H]2[C@@H]1OC[C@@H]2O
inactive: all assays above
